Test results as given in PubChem BioAssay AID588352 (The Scripps Research Institute Molecular Screening Center, 2011).
Hit rate of the full screen: of about 360,000 compounds, about 620 (0.17%) were called active. The full list was thinned out, with actives kept by preference. Values without a mark were called inactive.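 Rule for the calls: active = inhibition above a per-campaign cutoff, the mean of all compounds plus 3 SD (cut at about 60% in these data); inactive = the rest.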

Each compound was assayed against Nuclear receptor coactivator 3 (Homo sapiens) (UniProt Q9Y6Q9) (assay: NCOA3 GAL4-fusion reporter inhibition – cell-based, luminescence, primary screen (AID 588352;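 note: 0% = DMSO-treated cells and 100% = gossypol-treated cells at 36 µM; higher means less SRC3-driven luciferase light from the GAL4 reporter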)). Conditions: HEK293 GAL4-SRC3 luciferase reporter, at 3.6 µM, stronger effect = higher value.
Sequence of Nuclear receptor coactivator 3 (Homo sapiens) (Q9Y6Q9 whole entry, looked up, the tested form may be a part): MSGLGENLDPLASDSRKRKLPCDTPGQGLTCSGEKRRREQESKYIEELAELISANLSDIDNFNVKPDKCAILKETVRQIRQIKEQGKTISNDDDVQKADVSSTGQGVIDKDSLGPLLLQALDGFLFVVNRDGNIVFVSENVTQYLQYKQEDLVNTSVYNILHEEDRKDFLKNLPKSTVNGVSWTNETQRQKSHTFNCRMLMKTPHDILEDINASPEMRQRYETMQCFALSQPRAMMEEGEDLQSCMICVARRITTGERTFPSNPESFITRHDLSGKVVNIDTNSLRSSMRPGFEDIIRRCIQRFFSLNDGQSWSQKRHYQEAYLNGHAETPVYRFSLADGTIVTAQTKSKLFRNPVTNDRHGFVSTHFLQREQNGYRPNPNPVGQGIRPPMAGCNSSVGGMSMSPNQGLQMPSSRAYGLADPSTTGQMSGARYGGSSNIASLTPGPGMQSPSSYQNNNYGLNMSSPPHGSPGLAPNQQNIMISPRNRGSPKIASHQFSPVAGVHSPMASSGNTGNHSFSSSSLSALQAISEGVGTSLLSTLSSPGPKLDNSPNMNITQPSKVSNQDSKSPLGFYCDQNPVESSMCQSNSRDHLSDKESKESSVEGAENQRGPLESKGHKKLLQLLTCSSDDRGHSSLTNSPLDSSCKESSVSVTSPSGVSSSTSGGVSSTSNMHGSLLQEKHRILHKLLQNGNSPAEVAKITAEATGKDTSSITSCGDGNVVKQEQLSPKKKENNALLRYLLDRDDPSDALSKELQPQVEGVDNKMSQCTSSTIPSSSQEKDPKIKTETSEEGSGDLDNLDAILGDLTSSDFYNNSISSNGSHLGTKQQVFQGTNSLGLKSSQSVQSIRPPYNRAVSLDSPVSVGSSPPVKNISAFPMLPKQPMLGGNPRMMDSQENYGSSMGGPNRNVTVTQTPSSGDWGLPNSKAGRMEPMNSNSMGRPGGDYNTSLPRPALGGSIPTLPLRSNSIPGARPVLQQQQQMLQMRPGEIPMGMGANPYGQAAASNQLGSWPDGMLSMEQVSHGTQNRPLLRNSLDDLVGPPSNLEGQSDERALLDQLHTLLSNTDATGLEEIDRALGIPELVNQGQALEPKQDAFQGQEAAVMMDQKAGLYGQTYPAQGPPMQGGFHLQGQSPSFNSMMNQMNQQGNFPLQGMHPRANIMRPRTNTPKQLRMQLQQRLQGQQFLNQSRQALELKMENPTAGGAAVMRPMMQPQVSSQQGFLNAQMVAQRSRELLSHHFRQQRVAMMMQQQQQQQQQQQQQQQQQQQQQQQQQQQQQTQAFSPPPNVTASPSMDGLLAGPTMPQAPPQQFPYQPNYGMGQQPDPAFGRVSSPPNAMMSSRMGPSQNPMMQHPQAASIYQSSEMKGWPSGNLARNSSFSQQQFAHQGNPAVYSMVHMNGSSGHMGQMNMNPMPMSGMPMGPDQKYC
COCCn1cnc2c1c(=O)n(Cc1ccc(Br)cc1)c(=O)n2Cc1ccccc1 gave an inhibition of -1.52%.
Compound Cc1ccc(S(=O)(=O)Nc2ccccc2CNc2c(C)n(C)n(-c3ccccc3)c2=O)cc1 has an inhibition of 22.2%.
For O=S(=O)(NCCc1ccc(Cl)cc1)c1cccs1, the inhibition was 14%.
Work on CC(C)CC(CO)N1CCN(C(=O)c2ccc(Cl)cc2Cl)CCC1=O (stereo not given) yielded an inhibition of 5.22%.
O=C(COc1ccc(S(=O)(=O)NCCc2ccccc2)cc1)N1CCCC1 showed an inhibition of 15.7%.
In the case of COC(=O)c1ccc(NC(=O)CSc2nc(N)c(NC(=O)c3ccc(Br)o3)c(=O)[nH]2)cc1, the inhibition is reported as 11.5%.
With Cc1cccc(Cn2cnc3c(N)c(C)c(C)cc32)c1 the inhibition was 8.42%.
With O=c1[nH]n2c(=O)c3c([nH]c2c1N=Nc1ccccc1)CCC3 the inhibition was -2.3%.
In the case of CCc1nnc(NC(=O)CCN(c2ccc(C)cc2)S(=O)(=O)c2ccccc2)s1, the inhibition is reported as 3.02%.
With Cc1ccc(CC(=O)Nc2ccc(OC(F)F)c(Cl)c2)cc1C the inhibition was 1.82%.
For Cc1cccc2cc(CN(C(=O)c3cccs3)c3ccccc3)c(=O)[nH]c12, the inhibition was 15.8%.
Cn1cnc(C(F)(F)F)c1-c1ccc([N+](=O)[O-])cc1 showed an inhibition of 9.14%.
In the case of CCOc1cc(C2/C(=C(/O)c3ccc(S(=O)(=O)N4CCCCC4)cc3)C(=O)C(=O)N2CCOC)ccc1O (stereo not given), the inhibition is reported as -17.2%.
In the case of O=C(NNS(=O)(=O)Cc1ccccc1)c1ccc([N+](=O)[O-])cc1, the inhibition is reported as -12.1%.
Work on CCCN(CCC)S(=O)(=O)c1ccc(C(=O)N2CC3CCC(CC3)C2)cc1 yielded an inhibition of 21.3%.
COc1ccc(C(=O)N2CCCCC2C(=O)Nc2ccc(-n3nc(C)cc3C)cc2)o1 (stereo not given) gave an inhibition of -17.3%.
Compound COc1ccc(NC2CCCN(C(=O)c3ccccc3-c3ncc[nH]3)C2)cc1 (stereo not given) has an inhibition of -11.7%.
With COc1ccc(CNC(=O)CN2C(=O)c3ccccc3S2(=O)=O)cc1 the inhibition was 0.21%.
With Brc1ccc2nc(-c3ccccc3)c(Cc3ccccc3)n2c1 the inhibition was -38.3%.
Work on O=S(=O)(/C=C/c1ccccc1)N1CCNCC1 yielded an inhibition of 18.6%.
Work on COc1c(F)c(F)c(C(=O)O)c(Nc2ccccc2C)c1F yielded an inhibition of 3.91%.
Work on CC1(C)CC(=O)C=C(c2ccc(Cl)c(C(F)(F)F)c2)C1 yielded an inhibition of -9.95%.
CCOC(=O)c1csc(CCNC(=O)c2oc3c(Cl)cc(C)cc3c2C)n1 was tested, and the inhibition was -12.1%.
In the case of Cc1ccc(/C=N/NC(=O)C2=NNC(c3ccccc3)(c3ccccc3)C2)c(O)c1, the inhibition is reported as 65% (active).
In the case of CCCCCCCCn1c2c(c(=N)c3c1CCC3)CCCC2, the inhibition is reported as 80% (active).
COc1ccc(-n2c(C)csc2=S)cc1 gave an inhibition of -12.6%.
With CC(C)(C)c1ccc(Oc2ccc(N)cc2)cc1 the inhibition was 82.3% (active).
Cc1cc(NC(=O)CN2C(=O)NC(CC(C)C)C2=O)no1 (stereo not given) showed an inhibition of -3.85%.
Compound O=C(NCCCCCCCCCNC(=O)C(F)(F)F)C(F)(F)F has an inhibition of -9.12%.
CC(=O)Nc1ccc(-c2ccnc3c2CC(C(=O)NC(C)C)O3)cc1 (stereo not given) was tested, and the inhibition was 10.3%.
Cc1ccsc1C(=O)OCC(=O)Nc1cccc(F)c1 showed an inhibition of -16.2%.
COC(=O)/C=C(\Oc1ccccc1)C1(O)CCCCC1 gave an inhibition of 9.01%.
Work on CSCCC(=O)N1CCCC(CNC(=O)c2ccccc2Cl)C1 (stereo not given) yielded an inhibition of 13.3%.
Compound Cc1ccsc1C(=O)OCC(=O)NCCc1ccccc1 has an inhibition of -54.7%.
Compound COc1cccc2c(C)c(C(=O)O)[nH]c12 has an inhibition of 4.08%.
Cc1ccccc1/C=C\c1nc(O)c([N+](=O)[O-])c(=O)[nH]1 was tested, and the inhibition was 2.28%.
In the case of CCCNC(=O)C1(C)CCCN(C(=O)c2cccc(OC(C)=O)c2C)C1 (stereo not given), the inhibition is reported as -10.9%.
For Cc1ccc(/C=N/NC(=O)C(NC(=O)c2ccccc2)c2n[nH]c(=O)c3ccccc23)cc1 (stereo not given), the inhibition was -30.1%.
With COc1ccc(OC)c(NC(=O)CN(C)CCOc2ccc(Br)cc2)c1 the inhibition was 4.03%.
CN(CC(=O)Nc1c(Cl)cccc1Cl)C(=O)CC1OC(=O)c2ccccc21 (stereo not given) was tested, and the inhibition was 12.4%.
Work on Cc1occc1-c1nnc(SCC(=O)NC2CCCCC2)o1 yielded an inhibition of 15.9%.
Compound COc1ccccc1NS(=O)(=O)c1ccc(C)c(C(=O)NNC(=O)c2csc(N3CCOCC3)n2)c1 has an inhibition of -18.4%.
Compound CCCC(NCC(=O)Nc1ccccc1C(=O)NC1CC1)c1ccccc1 (stereo not given) has an inhibition of 4.81%.
In the case of COc1cc(NC(=S)NNC(=O)CC(C)C)c(OC)cc1Cl, the inhibition is reported as 17.8%.
For O=C(CN1C(=O)c2ccccc2S1(=O)=O)N1CCc2ccccc21, the inhibition was 78.1% (active).
With O=C1c2ccncc2C(=O)N1C1CCCCC1 the inhibition was -19.6%.
For CCC(O)C1CCN(Cc2cn(-c3ccc(OC)cc3)nc2-c2cccc(F)c2)CC1 (stereo not given), the inhibition was 14%.
For O=C(Nc1cc(-c2ccccc2)nn1-c1ccccc1F)c1ccc([N+](=O)[O-])cc1, the inhibition was -5.69%.
COc1ccc(OC)c(Cc2cnc3nc(N)nc(N)c3c2C)c1 was tested, and the inhibition was 63.7% (active).
COc1ccc(C(=O)N/N=C2\CCS(=O)(=O)c3ccc(F)cc32)cc1OC was tested, and the inhibition was 5.88%.
Compound CC1(C(=O)O)CCC(C(=O)Nc2ccc(Cl)c(Cl)c2)C1(C)C (stereo not given) has an inhibition of 7.83%.
In the case of COc1ccc(OC)c(Nc2nc3ccccc3n3cnnc23)c1, the inhibition is reported as 9.44%.
With CN(c1ccc2nc3ccccc3c(=O)n2n1)C1CCCCC1 the inhibition was 73.1% (active).
For COc1ccc(OCCCCN2CCC(C)CC2)cc1, the inhibition was -47.3%.
O=C(O)CCC(=O)Nc1ccc(OCC2CCCO2)cc1 (stereo not given) gave an inhibition of 4.7%.
COc1cc(NC(=O)C2=C(C)OCCS2)c(Cl)cc1C(=O)NCCCN1CCCC(C)C1 (stereo not given) gave an inhibition of -22.7%.
For CCCCCN(C(=O)NC(=O)Nc1cccc(C)c1C)S(C)(=O)=O, the inhibition was -2.15%.
Compound O=C1NC(=Nc2ccc(Cl)cc2)SC1Cc1cccc(Cl)c1Cl (stereo not given) has an inhibition of 11.5%.
Work on CC(C)(C)c1nc2ccccc2c(=O)n1N1C(=O)c2ccccc2C1=O yielded an inhibition of 2.66%.
Work on CC(C)C(c1nnnn1C1CCCCC1)N1CCN(C(=O)c2ccco2)CC1 (stereo not given) yielded an inhibition of -1.28%.
